In PubChem BioAssay AID651725 (National Center for Advancing Translational Sciences (NCATS), 2012):
Among all 360,000 compounds or so, about 2,000 (0.56%) were called active. About 2% were inconclusive and are not listed. This excerpt belongs to a sample that is enriched for actives. Values without a mark were called inactive. No stated cut-off is given here; in the data, active means activity change below about -65%; inconclusive means mostly about -30% to -63%; inactive means weaker than that.

The compounds below were run against Homeobox protein SIX1 (Homo sapiens) + Protein phosphatase EYA2 (Homo sapiens) (UniProt Q15475+O00167) (assay: qHTS Assay for Inhibitors of the Six1/Eya2 Interaction). Details: AlphaScreen GST-Six1/His-Eya2 binding, biochemical; stronger effect = lower value.
Sequence of Homeobox protein SIX1 (Homo sapiens) + Protein phosphatase EYA2 (Homo sapiens) (O00167 whole entry, looked up): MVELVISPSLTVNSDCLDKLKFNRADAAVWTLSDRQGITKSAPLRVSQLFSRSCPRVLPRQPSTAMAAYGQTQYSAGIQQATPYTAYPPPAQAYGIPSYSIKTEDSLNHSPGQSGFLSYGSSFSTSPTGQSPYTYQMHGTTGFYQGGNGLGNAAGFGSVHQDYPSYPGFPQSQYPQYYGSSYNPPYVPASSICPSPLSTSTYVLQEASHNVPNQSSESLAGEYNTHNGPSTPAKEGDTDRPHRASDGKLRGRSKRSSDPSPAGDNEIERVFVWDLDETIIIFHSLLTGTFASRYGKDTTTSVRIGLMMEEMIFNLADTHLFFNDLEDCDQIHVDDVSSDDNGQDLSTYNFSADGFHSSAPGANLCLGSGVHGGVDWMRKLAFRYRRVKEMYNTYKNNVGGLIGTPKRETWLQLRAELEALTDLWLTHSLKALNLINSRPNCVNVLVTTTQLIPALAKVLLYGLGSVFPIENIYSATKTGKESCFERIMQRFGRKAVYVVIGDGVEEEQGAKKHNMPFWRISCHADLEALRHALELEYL
Sequence of Homeobox protein SIX1 (Homo sapiens) + Protein phosphatase EYA2 (Homo sapiens) (Q15475 whole entry, looked up): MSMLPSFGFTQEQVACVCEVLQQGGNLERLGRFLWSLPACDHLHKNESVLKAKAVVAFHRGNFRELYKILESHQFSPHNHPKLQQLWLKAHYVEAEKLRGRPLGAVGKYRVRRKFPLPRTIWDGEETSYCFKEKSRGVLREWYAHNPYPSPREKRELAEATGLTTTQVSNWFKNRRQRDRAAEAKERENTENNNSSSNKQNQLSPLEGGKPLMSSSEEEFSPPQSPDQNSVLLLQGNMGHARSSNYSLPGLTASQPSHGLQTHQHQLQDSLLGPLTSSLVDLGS
In short: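 GST-Six1 + His-Eya2 (5X stock: 250/500 nM); Tris pH 8.0, 300 mM NaCl, 0.05% BSA, 0.02% Tween 20; GSH donor/Ni acceptor beads; 1 h 37 °C dark; AlphaScreen readout.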
On the % scale 0 is the no-effect control and ±100 the full control effect.

SMILES	activity change
Cc1ccc2c(c1)c1ncnc(N3CCc4ccccc4C3)c1n2C	-7.75%
O=C(CSc1nc2ccccc2o1)N1CCN(c2ccccc2)CC1	0.782%
O=C(C[C@H]1CC[C@H]2[C@@H](COC[C@H](O)CN2C(=O)c2ccccn2)O1)N1CCN(c2ccccc2)CC1	-7.33%
Oc1c(CN2CCN(c3ccc(F)cc3)CC2)cc(Cl)c2cccnc12	-81.4% (active)
Nc1nonc1-n1nnc(C(=O)N/N=C\c2ccncc2)c1CN1CCCCC1	-5.55%
CC(=O)C[C@@H]1OC[C@H](CO)N1S(=O)(=O)c1ccc(C)cc1	7.41%
Cc1cccc(N(CC(=O)N2CCCC2)S(C)(=O)=O)c1C	7.01%
COc1ccc(C(=O)C(OP(=O)(OC)OC)c2ccccc2OC)cc1 (centres undefined)	2.49%
Cc1ccc(-c2ccc(C3=CC(=O)CC(C)(C)C3=O)cc2)cc1	-1.02%
CC1CCN(S(=O)(=O)c2ccc3[nH]c(=O)ccc3c2)CC1	-0.516%
Cc1nn(C)cc1C(=O)NNC(=S)Nc1ccc(Cl)cc1	0.473%
O=C(C(NS(=O)(=O)c1cccc2nsnc12)c1ccccc1)N1CCN(c2ccccc2)CC1 (centres undefined)	-0.046%
Cc1c(C=O)n(C)n(-c2ccccc2)c1=O	15.7%
CC1CN(S(=O)(=O)c2cccc(C(F)(F)F)c2)CN1C(=O)N1CCOCC1 (centres undefined)	-0.306%
CC(C)c1cc(Cn2c3ccccc3c(=O)n2C(C)Cn2cc(C3CC3)nn2)on1 (centres undefined)	4.06%
CC1(C(=O)NCc2ccccc2)CN(S(C)(=O)=O)CC(=O)N1CC(F)(F)F (centres undefined)	2.8%
O=C(NC1CCCC1)C1c2ccccc2OCC(=O)N1CC(F)(F)F (centres undefined)	-3%
Cc1ccc(S(=O)(=O)NC2CCCCCC2)cc1	8.84%
O=C1c2cccc3cccc(c23)C(=O)N1CCCCCc1n[nH]c(=S)o1	-80.1% (active)
COC(=O)C1(C(=O)OC)C[C@H](c2ccccc2)N(Cc2ccccc2OC)[C@@H]1c1ccccc1	1.28%
CCCc1c(C(=O)Nc2ccc(F)cc2)cnn1-c1ccccc1	1.46%

SMILES	activity change
O=C(Nc1ccc(C(=O)O)cc1)/C(=C/c1ccc([N+](=O)[O-])cc1)NC(=O)c1ccccc1	-4.68%
CCOc1cc(/C=N/NC(=O)c2cccc(S(=O)(=O)N3CCOCC3)c2)ccc1OCC(=O)N(C)C	-8.33%
Cc1nc(N)sc1N=Nc1c(C)n(C)n(-c2ccccc2)c1=O	-66.7% (active)
CCOC(=O)c1ccc(N/C(=N/S(=O)(=O)c2ccccc2)c2ccccc2)cc1	-27.6%
C=C(C)CNC(=S)N/N=C/c1ccccc1OCC(=O)O	0.44%
Nc1ccc2nc3c(=O)[nH]c(=S)[nH]c3nc2c1	-79.3% (active)
CCOC(=O)[C@]12CCCC=C1N(Cc1cccc3ccccc13)C(=O)[C@H](CC(=O)NCC13CC4CC(CC(C4)C1)C3)C2	-14%
CCCc1c(-c2ccccc2F)ncn1Cc1ccccc1OC	-11.2%
COc1ccc(OC)c(CN2C(=O)CCC2(C)c2nnnn2Cc2ccccc2)c1 (centres undefined)	0.523%
O=C1COc2ccc(S(=O)(=O)NCCc3ccc(Cl)cc3)cc2N1	6.96%
COc1ccc(S(=O)(=O)Nc2ccc(F)cc2)c(C)c1C	-0.291%
CCC(CC)C(C(=O)NC1CCCC1)N1CCN(c2cc(C)nc3ccccc23)CC1 (centres undefined)	0.151%
Cc1ccc(-c2nc3c(Cl)cc(C(F)(F)F)cn3c2Cc2cccc(Cl)c2)cc1	1.53%
CC(=O)/C(=N\Nc1ccc(Cl)cc1Cl)Sc1cccc2cccnc12	-91.1% (active)
CCOc1cc(N2CCOCC2)c(OCC)cc1NC(=O)c1ccc(C)s1	-7.09%
COc1cc(C(=O)Nc2ncccc2C)ccc1OCC(=O)N1CCOCC1	7.15%
O=c1[nH]c2ccccc2n2c(-c3ccccc3)nnc12	-65.3% (active)
CCCCCCCCN1C(=O)[C@H](CC(=O)NCC23CC4CC(CC(C4)C2)C3)C[C@@]2(C(=O)OC)CCCCC=C12	-0.139%
O=S1(=O)CC(N2CCSCC2)CN1Cc1cn(Cc2cccc(Cl)c2)nn1 (centres undefined)	0.627%
Cn1c(CC(=O)Nc2ccccc2)nnc1SCC(=O)c1ccccc1	3.83%
COc1ccc(CCn2c(=N)c(C(=O)NCc3ccco3)cc3c(=O)n4cccc(C)c4nc32)cc1	-68.6% (active)

SMILES	activity change
Cc1ccc(Nc2ncnc3c2cnn3C)c(C)c1	8.85%
CCOC(=O)N1CCN(C(c2ccnc3ccccc23)c2nnnn2-c2c(C)cccc2C)CC1 (centres undefined)	18.3%
S=C(NN=Cc1ccccn1)Nc1ccccn1	-91.9% (active)
Cc1cccc(C)c1NC(=O)C(c1cccc2ccccc12)n1c(=O)c(-c2ccco2)nc2ccccc21 (centres undefined)	-22.2%
CC(C)Sc1ncnc2c1cnn2-c1ccccc1	16.7%
O=C(COC(=O)Cc1ccc(Br)cc1)Nc1c(F)c(F)c(F)c(F)c1F	1.31%
COc1ccc(Nc2nc(-c3cccnc3)nc3ccccc23)cn1	-65.3% (active)
COC(=O)C[C@H]1C=C[C@@H](NS(=O)(=O)c2ccc(C)cc2)[C@@H](CO)O1	-7.03%
O=C(NCCOc1ccccc1)c1ccccc1F	6.38%
Cc1c(NC(=O)CSc2nnnn2-c2ccc(C(=O)O)cc2)c(=O)n(-c2ccccc2)n1C	5.09%
COC(=O)[C@]12CCCCC=C1N(Cc1ccco1)C(=O)[C@H](CC(=O)NCC1CCCCC1)C2	4.18%
COc1ccc(C(C)(C)C)cc1NC(=O)CN(C)C1=NS(=O)(=O)c2ccccc21	4.86%
COc1cc(N2C(=O)CSC2=S)cc(OC)c1OC	-9.23%
COc1ccc(C(C(=O)NCc2ccccc2)n2c(=O)c(-c3ccccc3)nc3ccccc32)cc1 (centres undefined)	0.529%
Cc1cc(C)nc(N/N=C/c2c(CO)cnc(C)c2O)n1	-75.1% (active)
CC1CCN(S(=O)(=O)c2nnc(NC(=O)COc3ccccc3F)s2)CC1	3.54%
NC(=O)C1CCN(C(=O)COc2cccc3cccnc23)CC1	8.87%
C/C(=N\NC(=O)c1ccccc1F)c1ccccn1	-91.6% (active)
CN(Cc1cn(Cc2ccc(C(F)(F)F)cc2)nn1)C1CN(Cc2cn(Cc3ccc(C(F)(F)F)cc3)nn2)S(=O)(=O)C1 (centres undefined)	3.81%
COc1ccc(C(=O)Nc2c(N)nc(SCC(=O)Nc3ccc(C(C)=O)cc3)[nH]c2=O)cc1	-14.2%
CCOc1cccc(/C=N/NC(=S)NCCN2CCOCC2)c1O	-92.1% (active)

SMILES	activity change
CCCC(C(=O)OCCN(CC)CC)(c1ccccc1)c1ccccc1	-20.2%
CCCCn1nnnc1C1(C)CCC(=O)N1Cc1ccc(OC)c(OC)c1 (centres undefined)	-14.1%
CCOc1ccc(NC(=S)N2CCCCCC2)cc1	-13.8%
O=C1NC[C@H](CCCCN2CCN(CCc3ccccc3)C(=O)C2=O)N(CC2CCCCC2)C1=O	-4.53%
CC(NC(=O)c1ccco1)C(=O)Nc1nc(-c2ccccn2)cs1 (centres undefined)	-83.1% (active)
Cc1cccn2c(=O)c3cc(C(=O)NCCN4CCOCC4)c(=N)n(Cc4cccnc4)c3nc12	-20.8%
OCCC#Cc1ccc(N2C(c3ccsc3)=Cc3ccc(F)cc3C2c2c[nH]c3ccccc23)cc1 (centres undefined)	-7.53%
Cc1[nH]c2ccccc2c1C(=O)c1cc([C@H](NC(=O)OC(C)(C)C)C(C)C)sc1N	-28%
Oc1ccc(Br)cc1/C=N/Nc1ccccn1	-77.2% (active)
COc1ccc(NC(=O)C/C(C)=N/NC(=O)c2cnccn2)cc1Cl	-8.49%
Cc1ccc(/C=N/NC(=O)CSc2nc3ccccc3o2)cc1	-87.1% (active)
CCOC(=O)[C@]12CCC=C1N(Cc1ccco1)C(=O)[C@H](CC(=O)N1CCSCC1)C2	13%
CCN(CC)C(=O)CSc1nc2ccccc2o1	6.18%
Cc1cccc(C)c1NC(=O)C(c1cccc(F)c1)N1CCN(C)CC1 (centres undefined)	1.36%
COc1ccc(-n2c(O)c(C=NCC(c3ccco3)N3CCCC3)c3ccccc3c2=O)cc1OC (centres undefined)	-13%
COC(=O)[C@@]12C[C@@H](CC(=O)N3CCCCC3)C(=O)N(Cc3ccc4c(c3)OCO4)C1=CCC(C)(C)C2	-15.9%
Cc1ccc(CNC(=O)CCCNC(=O)c2ccc(Cl)cc2)n1C	-7.14%
CCCNC(=O)c1cc(C2CCCCN2S(=O)(=O)c2cn(C)cn2)on1 (centres undefined)	0.952%
O=[N+]([O-])c1ccc(N/N=C2/CCCCC2c2ccccn2)c([N+](=O)[O-])c1 (centres undefined)	-4.9%
Cc1cccc(-n2cnc(C(=O)Nc3cccnc3)c2)n1	26.5%
CC(=O)N1c2ccc(S(=O)(=O)N3CCC(C(=O)NCc4ccc(F)cc4)CC3)cc2CC1C (centres undefined)	-0.504%
